Measurements taken from PubChem BioAssay AID686979 (National Center for Advancing Translational Sciences (NCATS), 2013).
The whole screen tested about 420,000 compounds, of which about 50,000 (12%) were called active. Where a call stands in place of a potency, no number is given. Inconclusive results (about 26%) are left out. Calls follow the shape of the dose curve; as a rule, active = well fitted inhibition curve with a large enough effect; inconclusive = small, poorly fitted or top-dose-only effect; inactive = flat fitted curve, though single readings scatter. Only a selection was taken, and actives are over-represented in it overall.

Assay: qHTS for Inhibitors of human tyrosyl-DNA phosphodiesterase 1 (TDP1): qHTS in cells in presence of CPT; also: nearly all actives have a fitted effect of over 55% in size
Details: chicken DT40 Tdp1-/-;hTDP1 cells + 20 nM CPT, ATP luminescence, 48 h; series mostly up to 46.2 µM
Method in brief: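 Chicken DT40 Tdp1-/- cells stably complemented with human TDP1 were seeded at 400 cells/well in medium containing 20 nM camptothecin, exposed to pin-transferred compounds, and grown at 37 °C for at least 48 hr. Viability was read as ATP luminescence.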
Potency is read from the fitted curve at half-maximal effect.

Compound | Potency
Cc1ccc(CSc2ccc(S(=O)(=O)N3CCCCC3)cn2)cc1 | inactive
Cc1cc(-c2nnc(SCC(=O)Nc3ccc(F)cc3)n2N)n[nH]1 | inactive
C/C(=N\Nc1ccc(Cl)nn1)c1ccccc1O | 0.58 µM (active)
Cc1cc(OCCCN2CCN(Cc3ccccc3)CC2)ccc1[N+](=O)[O-] | 23.1 µM (active)
CC(=O)c1ccc(NC(=O)c2cc(-c3cccs3)on2)cc1 | inactive
O=C(COc1ccc(S(=O)(=O)NCc2ccccc2)cc1)N1CCOCC1 | inactive
O=C(NCc1cccs1)C(=O)NCC1OCCCN1S(=O)(=O)c1ccc(F)cc1 (configuration not stated) | inactive
Cc1c(C)n2c(SCC(=O)N3CCCC3)nnc2[nH]c1=O | inactive
COc1ccc(CCNC(=O)c2ccc(CSCc3ccc(C)cc3)o2)cc1OC | 14.6 µM (active)
O=S(=O)(c1ccc(F)cc1)N1CCN=C1SCc1cccc(F)c1 | inactive
COc1cccc2c1cc1c(=O)n(CC(=O)N3CCN(c4cccc(Cl)c4)CC3)nc(C)n12 | inactive
Cc1ccc(NC(=O)c2cc([N+](=O)[O-])ccc2Cl)c(O)c1 | inactive
O=C(CCNC(=O)c1ccc([N+](=O)[O-])cc1)NC1CCCCC1 | inactive
C[C@H]1CN([C@@H](C)CO)C(=O)CCCn2cc(nn2)CO[C@@H]1CN(C)S(=O)(=O)c1cccs1 | inactive
COc1ccc(/C=C(\C#N)C(=O)OCC(=O)N(C)C2CCS(=O)(=O)C2)cc1 (configuration not stated) | inactive
COc1ccc(NC(=O)C(=O)NCC(=O)Nc2cccc(C(F)(F)F)c2)cc1 | inactive
O=C(CNC(=O)c1cccnc1)N/N=C/c1cccnc1 | inactive
OCC1(CCc2ccccc2)CCN(Cc2ccc3nsnc3c2)CC1 | inactive
CC(C)Oc1ccc(C(=O)Nc2cc(=O)n(C)c(=O)n2C)cc1 | inactive
COc1cccc(NC(=O)C(Sc2nnnn2C)c2ccccc2)c1 (configuration not stated) | inactive
O=C(CCC(=O)N1CCCC1)Nc1ccc([N+](=O)[O-])cc1 | inactive
Cc1ccccc1OCC(=O)Nc1ccc2c(c1)ncn2C | inactive
CC(C)CNC(=O)C1(C)CCCN1C(=O)CSc1ccccc1 (configuration not stated) | inactive
Cc1ccc(-c2nc3ccccc3[nH]c2=O)cc1 | inactive
CCOC(=O)c1ccccc1NS(=O)(=O)c1c(C)nc2sccn2c1=O | inactive
Cc1ccc(S(=O)(=O)N/N=C\c2cc3c(cc2[N+](=O)[O-])OCO3)cc1 | 10.3 µM (active)

Compound | Potency
CCOc1ccc(NC(=S)N2CCCCCC2)cc1 | inactive
CCc1nnc(SCc2nc(-c3cccc(C)c3)oc2C)c2cc3sc(C)cc3n12 | inactive
O=C(NCc1ccco1)c1ccc(NS(=O)(=O)c2cccc([N+](=O)[O-])c2)cc1 | inactive
Cc1sc(NC(=O)C2=COCCO2)c(C#N)c1C | inactive
O=C(NCC(c1cccnc1)N1CCc2ccccc21)c1cccc(C(F)(F)F)c1 (configuration not stated) | 16.4 µM (active)
O=C(CSc1nc2ccc(Nc3nc(N4CCOCC4)nc(N4CCOCC4)n3)cc2s1)NCc1ccco1 | 25.9 µM (active)
Cc1ccccc1NC(=O)c1cc2c([nH]c1=O)CC(C)(C)CC2=O | inactive
O=C(COC(=O)c1ccccc1SCC(=O)N1CCCC1)Nc1ccccc1OC(F)F | inactive
O=C(CSc1nnc(-c2ccco2)n1Cc1ccccc1)NC(=O)NCc1ccco1 | inactive
O=C1CC(Sc2ncn[nH]2)C(=O)N1c1ccccc1 (configuration not stated) | 8.2 µM (active)
COc1cc(OC)c2ccc(=O)oc2c1C(CCN1CCN(c2ccccc2)CC1)c1ccc2c(c1)OCO2 (configuration not stated) | 23.1 µM (active)
CCCCc1nn2c(=O)cc(COC(=O)c3ccc(NC(=O)c4ccccc4C)cc3)nc2s1 | 20.6 µM (active)
CCCCN(C(=O)C1=NN(c2cc(C)ccc2C)C(=O)CC1)c1c(N)n(CCC)c(=O)[nH]c1=O | inactive
O=C(CNC(=O)c1ccccc1F)OCC(=O)c1c[nH]c2ccccc12 | inactive
OC1CSc2nc3ccccc3n2C1 (configuration not stated) | inactive
COc1ccc(NC(=O)CN(C)C(=O)CC2CCCCC2)cc1 | inactive
Cn1c(C(=O)Nc2cccc(C(F)(F)F)c2)cc2c(=O)n3ccccc3nc21 | 14.6 µM (active)
CCCc1ccc(OCc2ccc(C(=O)N/N=C/c3cccc([N+](=O)[O-])c3)o2)c(OC)c1 | 8.2 µM (active)
Cc1ccc2c(c1)N(CC(=O)N1CCC(C)CC1)C(=O)c1cccnc1O2 | inactive
Cn1cccc1C(=O)N1CCc2ccccc2C1 | inactive
CC(C)c1nc(CNC(=O)CC2C(=O)NCCN2Cc2cccc(F)c2F)cs1 (configuration not stated) | inactive
COc1ccc(-n2ccn(CC(=O)Nc3ccc(C)c(C)c3)c(=O)c2=O)cc1OC | inactive
N#C/C(=C\c1ccccc1)c1n[nH]c(Cn2cncn2)n1 | inactive
CC12CCC(=O)N1C(C(=O)Nc1ccc(F)c(F)c1F)CS2 (configuration not stated) | inactive
O=C(Nc1ccccc1)N1CCN(Cc2ccccc2)CC1 | inactive
CC1(C(=O)NS(=O)(=O)c2ccccc2)CCN1C(=O)c1ccccc1 (configuration not stated) | inactive

Compound | Potency
COc1ccc2[nH]cc(CCN3C(=O)c4ccc(C(=O)O)cc4C3=O)c2c1 | inactive
COc1ccc(S(=O)(=O)NCCCCOc2ccc(Cl)cc2)cc1 | 10.3 µM (active)
CCOc1ccc(-n2c(C)nc3c(cnn3-c3ccc(C)cc3)c2=O)cc1 | 5.17 µM (active)
CC(=O)N1CCc2cc(Br)cc(S(=O)(=O)CCC(=O)Nc3c(C)n(C)n(-c4ccccc4)c3=O)c21 | inactive
O=C(COC(=O)c1cnccn1)Nc1ccc(Cl)cc1C(F)(F)F | inactive
COC(=O)C[C@H]1C=C[C@H](NC(=O)c2ccc(F)cc2)[C@@H](CO)O1 | inactive
CC(=O)Oc1ccc(-c2nc3c(C)cccc3c(=O)o2)cc1 | inactive
CCCC(O)(c1ccccc1)C(c1ccccc1)c1ccccn1 (configuration not stated) | inactive
COCC(=O)N(C)C[C@H]1Oc2cc(Br)ccc2S(=O)(=O)N([C@H](C)CO)C[C@H]1C | inactive
Cc1cc(O)ccc1-c1cc(C(=O)NCc2cc(C(F)(F)F)cc(C(F)(F)F)c2)[nH]n1 | 18.4 µM (active)
Cc1cc(C)c(C#N)c(SCc2[nH]nc3c2C(c2ccccc2)C(C#N)=C(N)O3)n1 (configuration not stated) | inactive
CCN(CC)S(=O)(=O)c1ccc(C)c(NC(=O)COc2ccc(Br)cc2Cl)c1 | inactive
Cc1cccc(C(=O)Nc2ccc(CC(=O)O)cc2)c1 | inactive
C[N+]1(CC(=O)c2cccs2)CCOCC1 | inactive
CCOc1ccc2nc(C(=O)N3CCCC(C)C3)sc2c1 (configuration not stated) | inactive
CC1O[C@H](OC2C(COC3OC(CO)C(O)[C@H](O)C3O)OC(OC3CC[C@]4(C)C(CC[C@@]5(C)[C@@H]4C=C[C@]46OC[C@@]7(CCC(C)(C)C[C@H]74)C(O)C[C@@]56C)C3(C)C)C(O)C2O)C(O)C(O)C1O (some centres not stated) | inactive
COc1ccc(-c2cc(=O)c3c(O)cc(O[C@@H]4O[C@H](CO[C@@H]5O[C@@H](C)[C@H](O)[C@@H](O)[C@H]5O)[C@@H](O)[C@H](O)[C@H]4O)cc3o2)cc1O | inactive
O=C(NC(=S)Nc1ccccc1N1CCCCC1)c1ccc(F)cc1 | inactive
CC(C)c1ccc(NC(=O)COC(=O)c2ccc(CN3CCCC3=O)cc2)cc1 | inactive
CCCCN(CC(=O)NC(C)(C)C)C(=O)C(=O)Nc1ccc2c(c1)OCCO2 | inactive
CCOCCCNC(=O)c1cn(CC(C)C)c(=O)c2c1c1ccccc1n2C | inactive
CC1CC(NC(=S)N(C)C)CC(C)(C)C1 (configuration not stated) | inactive
N#CC1=C(N)Oc2cc(N)ccc2C1c1ccccc1 (configuration not stated) | 23.1 µM (active)
CN(C)c1ccc(/C=N/N(Cc2ccccc2)c2ccccc2)cc1 | inactive
CN(CC(=O)Nc1c(Cl)cccc1Cl)C(=O)c1ccncc1 | inactive
CN1CCN(c2ccc([N+](=O)[O-])c(Sc3nc4ccccc4[nH]3)c2)CC1 | inactive

Compound | Potency
O=C(Nc1nnc(Cc2ccccc2)s1)c1cnccn1 | inactive
Cc1cccc(NC(=O)NC(=S)NC(=O)c2ccccc2)c1 | 8.2 µM (active)
CCOC(=O)c1c(S(=O)(=O)NCC(=O)Nc2ccc(C)cc2)c(C)n(C)c1C | inactive
O=C(NCCCN1CCCCCC1)C1CC(=O)N(C2CCCC2)C1 (configuration not stated) | inactive
Cc1ccc2c(c1)N(C(=O)CCC(=O)NCc1ccccc1F)CC(C)O2 (configuration not stated) | inactive
O=C(COC(=O)c1ccc(O)cc1O)NC(=O)c1ccccc1 | inactive
CC(C)CCN1CCC(C)(NC(=O)c2ccccc2)C1=O (configuration not stated) | inactive
COc1ccc(CNC(=O)C2CCN(C(=O)c3ccco3)CC2)cc1 | inactive
Cc1nc2nc(C)c(CCC(=O)N3CCN(c4ccccc4)CC3)c(C)n2n1 | inactive
O=C(COC(=O)c1ccc([N+](=O)[O-])cc1Cl)NC(=O)c1ccccc1 | inactive
COCCCNC(=O)CSc1nc2ccc(N3CCOCC3)cc2c(=O)n1CCc1ccccc1 | 16.4 µM (active)
Cc1ccc(SCCC(=O)OCC(=O)Nc2ncc(Cl)cc2Cl)cc1 | inactive
Cc1ccc(C(O)P(=O)(OC(C)C)c2ccc(N(C)C)cc2)cc1 (configuration not stated) | inactive
COc1ccc2c(c1)CCc1cnc(-n3ncc(C(=O)NCCN4CCOCC4)c3C)nc1-2 | inactive
Cc1nc2cc(NC(=O)NCc3ccccc3)ccc2o1 | inactive
CCOc1ccc(CCNC(=O)COC(=O)C2CCN(S(=O)(=O)c3ccccc3)CC2)cc1OCC | inactive
CCN1CCN(CC(=O)Nc2sc3c(c2C#N)CCC3)CC1 | inactive
CC1CC1C(=O)OCC(=O)c1c(N)n(C)c(=O)n(C)c1=O (configuration not stated) | inactive
O=S(=O)(Nc1n[nH]c(C(F)(F)F)n1)c1ccccc1 | inactive
Cc1ccccc1CN1CCNC(=O)C1CC(=O)NCCC1=CCCCC1 (configuration not stated) | inactive
Cc1cc(C)n2nc(SCC(N)=O)nc2n1 | inactive
O=C(O)COc1ccc(/C=N/O)cc1Br | inactive
O=C(OCC(=O)N1CCCCCC1)c1cnc(Cl)c(Cl)c1 | inactive
COc1ccccc1CN1CC2(CCN(S(=O)(=O)c3ccccc3)CC2)C1 | inactive
